From PubChem BioAssay AID1159580 (chemical genetic matrix, 2015)
Out of some 5,500 compounds screened, about 2,000 (36%) were called active. Inconclusive results (about 18%) are left out. Cut-off read from the data, not from the text of the source: active = normalized growth mostly below about 0.91 (no sharp cut-off); inconclusive = no clear call, values can overlap the other calls; inactive = mostly above about 0.92. Some of the results follow.

Assay: chemical genetic growth profiling, strain panel (AID 1159580);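 note: tested at 20 µM; growth read once vehicle control cultures reached saturation at 30 °C; 1 = growth at the plate median or of vehicle wells; lower values mean less growth of the strain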
Conditions: S. cerevisiae deletion strains, growth OD

Measured: normalized growth

O=c1ccc2ccc(O)c(O)c2o1
inactive: locus YAL021C, strain ccr4, hits give low values 1.01 | locus YAL026C, strain drs2, hits give low values 1.01 | locus YAL030W, strain snc1, hits give low values 1.01 | locus YAL040C, strain CLN3, hits give low values 0.995 | locus YBL061C, strain skt5, hits give low values 1 | locus YBR009C, strain hhf1, hits give low values 1 | locus YBR023C, strain chs3, hits give low values 1 | locus YBR171W, strain sec66, hits give low values 1 | locus YBR231C, strain swc5, hits give low values 0.98 | locus YBR279W, strain paf1, hits give low values 1.01 | locus YCL011C, strain gbp2, hits give low values 1.03 | locus YCL016C, strain dcc1, hits give low values 0.996 | locus YCL061C, strain MRC1 (second series), hits give low values 0.999 | locus YCL069W, strain vba3, hits give low values 1.01 | locus YCR088W, strain abp1, hits give low values 1.01 | locus YDL005C, strain med2, hits give low values 1 | locus YDL040C, strain nat1, hits give low values 1.01 | locus YDR001C, strain nth1, hits give low values 1.02 | locus YDR069C, strain doa4, hits give low values 0.982 | locus YDR137W, strain rgp1, hits give low values 0.982 | locus YDR150W, strain NUM1, hits give low values 0.998 | locus YDR159W, strain sac3, hits give low values 0.966 | locus YDR195W, strain ref2 0.989 | locus YDR297W, strain sur2, hits give low values 1 | locus YDR334W, strain swr1, hits give low values 1.01 | locus YDR335W, strain msn5, hits give low values 1.02 | locus YDR363W, strain ESC2, hits give low values 0.961 | locus YDR392W, strain spt3, hits give low values 0.934 | locus YEL003W, strain gim4, hits give low values 1 | locus YEL037C, strain rad23, hits give low values 1.01 | locus YEL061C, strain CIN8 (second series), hits give low values 1.01 | locus YER002W, strain NOP16, hits give low values 0.996 | locus YER015W, strain faa2, hits give low values 0.999 | locus YER016W, strain bim1, hits give low values 1.02 | locus YER111C, strain swi4, hits give low values 0.999 | locus YER155C, strain BEM2 (second series), hits give low values 1 | locus YFR010W, strain ubp6, hits give low values 1.01 | locus YGL167C, strain pmr1, hits give low values 1.01 | locus YGL173C, strain kem1, hits give low values 1 | locus YGL227W, strain vid30, hits give low values 1.01 | locus YGL240W, strain doc1, hits give low values 0.986 | locus YGL253W, strain hxk2, hits give low values 1.03 | locus YGR078C, strain PAC10, hits give low values 0.994 | locus YGR229C, strain SMI1, hits give low values 1.03 | locus YHR013C, strain ard1, hits give low values 0.997 | locus YHR027C, strain rpn1, hits give low values 1 | locus YHR030C, strain SLT2, hits give low values 0.98 | locus YHR079C, strain IRE1, hits give low values 0.96 | locus YHR142W, strain chs7, hits give low values 1.05 | locus YJL092W, strain hpr5, hits give low values 1.01 | locus YJL095W, strain BCK1 (second series), hits give low values 1 | locus YJL095W, strain BCK1, hits give low values 0.978 | locus YJL115W, strain asf1, hits give low values 1.01 | locus YJL129C, strain trk1, hits give low values 0.999 | locus YJL154C, strain vps35, hits give low values 1.01 | locus YJL164C, strain tpk1, hits give low values 1 | locus YJL166W, strain qcr8, hits give low values 1.02 | locus YJL187C, strain SWE1, hits give low values 1.02 | locus YJR066W, strain TOR1, hits give low values 0.924 | locus YJR075W, strain HOC1, hits give low values 1.05 | locus YKL160W, strain elf1, hits give low values 1 | locus YKR026C, strain gcn3, hits give low values 1.01 | locus YKR091W, strain srl3, hits give low values 1.01 | locus YLL001W, strain dnm1, hits give low values 0.996 | locus YLL026W, hits give low values 1 | locus YLL041C, strain sdh2, hits give low values 1.01 | locus YLR027C, strain aat2, hits give low values 0.993 | locus YLR113W, strain HOG1, hits give low values 1.01 | locus YLR221C, strain rsa3, hits give low values 0.991 | locus YLR258W, strain gsy2, hits give low values 1.01 | locus YLR262C, strain YPT6 (second series), hits give low values 1.02 | locus YLR320W, strain mms22, hits give low values 1.01 | locus YLR342W, strain FKS1, hits give low values 1.01 | locus YLR357W, strain rsc2, hits give low values 1 | locus YLR370C, strain arc18, hits give low values 1.01 | locus YLR384C, strain iki3, hits give low values 0.981 | locus YML120C, strain ndi1, hits give low values 1 | locus YMR058W, strain fet3, hits give low values 1.01 | locus YMR125W, strain sto1, hits give low values 1 | locus YMR129W, hits give low values 1.01 | locus YMR205C, strain PFK2, hits give low values 1.01 | locus YMR231W, strain pep5, hits give low values 0.998 | locus YMR307W, strain GAS1, hits give low values 1.03 | locus YNL071W, strain lat1, hits give low values 1.02 | locus YNL153C, strain GIM3, hits give low values 1.2 | locus YNL175C, strain NOP13, hits give low values 0.974 | locus YNL183C, strain NPR1, hits give low values 0.94 | locus YNL197C, strain WHI3, hits give low values 0.979 | locus YNL209W, strain ssb2, hits give low values 0.994 | locus YNL224C, strain SQS1, hits give low values 0.99 | locus YNL248C, strain rpa49, hits give low values 1.04 | locus YNL322C, strain KRE1 (second series), hits give low values 0.994 | locus YNR049C, strain mso1, hits give low values 0.999 | locus YOR001W, strain rrp6, hits give low values 0.979 | locus YOR070C, strain gyp1, hits give low values 0.991 | locus YOR080W, strain dia2, hits give low values 0.986 | locus YOR083W, strain WHI5 (second series), hits give low values 1.02 | locus YOR083W, strain WHI5, hits give low values 0.999 | locus YOR106W, strain vam3, hits give low values 0.99 | locus YOR231W, strain MKK1, hits give low values 0.966 | locus YOR265W, strain rbl2, hits give low values 1.01 | locus YOR270C, strain vph1, hits give low values 1 | locus YOR290C, strain snf2, hits give low values 0.98 | locus YPL051W, strain arl3, hits give low values 1 | locus YPL078C, strain atp4, hits give low values 1.01 | locus YPL106C, strain sse1, hits give low values 0.967 | locus YPL240C, strain hsp82, hits give low values 1.01 | locus YPL256C, strain CLN2, hits give low values 0.989
